We go through 4 compounds from PubChem BioAssay (EPA / NIEHS).

Read-out in assay [1]: TIMP metallopeptidase inhibitor 1 (TIMP1), TIMP1 (gene 7076)
Description: BSK_hDFCGF_TIMP1: BioMAP Diversity Plus: hDFCGF Assay for TIMP metallopeptidase inhibitor 1 (TIMP1) Biomarker Activity (AID 2283062). Conditions: primary human foreskin fibroblasts; actives raise or lower the signal. An outline of the steps: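 Bidirectional curve fitting against DMSO baseline yielded this endpoint, based on ELISA detection of TIMP-1 in primary human foreskin fibroblasts exposed to compound for 24 h.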

Read-out in assay [2]: Monokine induced gamma interferon (MIG), CXCL9 (gene 4283)
Description: BSK_hDFCGF_MIG: BioMAP Diversity Plus: hDFCGF Assay for Monokine induced gamma interferon (MIG) Biomarker Activity (AID 2283063). To be noted: primary human foreskin fibroblasts; actives raise or lower the signal. An outline of the steps:
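Endpoint derived by bidirectional fitting relative to DMSO; MIG quantified via ELISA in primary human foreskin fibroblasts harvested 24 h after dosing.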

Read-out in assay [3]: Matrix Metallopeptidase 1 (MMP1), MMP1 (gene 4312)
Description: BSK_hDFCGF_MMP1: BioMAP Diversity Plus: hDFCGF Assay for Matrix Metallopeptidase 1 (MMP1) Biomarker Activity (AID 2283064). Conditions: primary human foreskin fibroblasts; actives raise or lower the signal. Summed up: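 ELISA read-out of MMP1 from human foreskin fibroblasts (primary skin cells), 24 h post-dose. Gain or loss of signal was fitted bidirectionally versus DMSO negative control; cytotoxicity was checked by SRB in parallel cultures.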

Read-out in assay [4]: Vascular cell adhesion molecule 1 (VCAM1), VCAM1 (gene 7412)
Description: BSK_hDFCGF_VCAM1: BioMAP Diversity Plus: hDFCGF Assay for Vascular cell adhesion molecule 1 (VCAM1) Biomarker Activity (AID 2283065). To be noted: primary human foreskin fibroblasts; actives raise or lower the signal. An outline of the steps:
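Measured after 24 h chemical treatment of primary human skin fibroblasts, VCAM-1 was detected by ELISA and concentration-response analysed in both directions versus DMSO vehicle.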

Read-out in assay [5]: Plasminogen activator inhibitor-1 (PAI1), SERPINE1 (gene 5054)
In words: BSK_hDFCGF_PAI1: BioMAP Diversity Plus: hDFCGF Assay for Plasminogen activator inhibitor-1 (PAI1) Biomarker Activity (AID 2283066). Conditions: primary human foreskin fibroblasts; actives raise or lower the signal. Summed up:
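PAI-1 levels in human dermal foreskin fibroblasts were quantified by ELISA 24 h after dosing, with gain or loss analysed against DMSO. Overt cytotoxicity was checked by sulforhodamine B total-protein staining in parallel cultures.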

Read-out in assay [6]: Intercellular Adhesion Molecule 1 (ICAM1), ICAM1 (gene 3383)
Description: BSK_KF3CT_ICAM1: BioMAP Diversity Plus: KF3CT Assay for Intercellular Adhesion Molecule 1 (ICAM1) Biomarker Activity (AID 2283067). Conditions: primary human keratinocytes with fibroblasts; actives raise or lower the signal. An outline of the steps: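 Bidirectional curve fitting against a DMSO baseline was applied to ICAM-1 ELISA signal from primary human skin co-cultures harvested 24 h after treatment, with SRB staining of parallel wells for overt cytotoxicity.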

Read-out in assay [7]: Interferon-gamma inducible Protein 10 (IP10), CXCL10 (gene 3627)
In words: BSK_KF3CT_IP10: BioMAP Diversity Plus: KF3CT Assay for Interferon-gamma inducible Protein 10 (IP10) Biomarker Activity (AID 2283068). Conditions: primary human keratinocytes with fibroblasts; actives raise or lower the signal. Summed up:
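In a primary skin co-culture of keratinocytes and fibroblasts, IP-10 is quantified by ELISA at 24 h after dosing. SRB staining of parallel wells monitors overt toxicity. Curves are fitted both directions against DMSO.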

Read-out in assay [8]: Interleukin-1 alpha (IL1a), IL1A (gene 3552)
In words: BSK_KF3CT_IL1a: BioMAP Diversity Plus: KF3CT Assay for Interleukin-1 alpha (IL1a) Biomarker Activity (AID 2283070). To be noted: primary human keratinocytes with fibroblasts; actives raise or lower the signal. An outline of the steps: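 Primary skin co-culture (keratinocytes, foreskin fibroblasts), 24 h exposure; ELISA for IL-1a; bidirectional curve fit vs DMSO.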

Read-out in assay [9]: TIMP metallopeptidase inhibitor 2 (TIMP2), TIMP2 (gene 7077)
In words: BSK_KF3CT_TIMP2: BioMAP Diversity Plus: KF3CT Assay for TIMP metallopeptidase inhibitor 2 (TIMP2) Biomarker Activity (AID 2283071). To be noted: primary human keratinocytes with fibroblasts; actives raise or lower the signal. Summed up: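 TIMP-2 measured by ELISA at 24 h in human keratinocyte/fibroblast primary co-cultures exposed to chemicals. Both increases and decreases were fitted against DMSO. Parallel cultures were stained with SRB for total protein as an overt-cytotoxicity check.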

Read-out in assay [10]: Transforming growth factor beta 1 (TGFb1), TGFB1 (gene 7040)
In words: BSK_KF3CT_TGFb1: BioMAP Diversity Plus: KF3CT Assay for Transforming growth factor beta 1 (TGFb1) Biomarker Activity (AID 2283072). To be noted: primary human keratinocytes with fibroblasts; actives raise or lower the signal. Summed up: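 ELISA quantifies TGF-b1 at 24 h post-dose in a primary human skin co-culture of keratinocytes and fibroblasts, with gain or loss judged against DMSO. Parallel SRB total-protein staining flags overt cytotoxicity.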

Read-out in assay [11]: Matrix Metallopeptidase 9 (MMP9), MMP9 (gene 4318)
Description: BSK_KF3CT_MMP9: BioMAP Diversity Plus: KF3CT Assay for Matrix Metallopeptidase 9 (MMP9) Biomarker Activity (AID 2283074). Conditions: primary human keratinocytes with fibroblasts; actives raise or lower the signal. An outline of the steps:
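ELISA read-out of MMP-9 at 24 h post-dosing in a co-culture of human skin keratinocytes and foreskin fibroblasts. Gain or loss of signal was fitted in both directions against DMSO.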

Read-out in assay [12]: urokinase plasminogen activator (uPA), PLAU (gene 5328)
In words: BSK_KF3CT_uPA: BioMAP Diversity Plus: KF3CT Assay for urokinase plasminogen activator (uPA) Biomarker Activity (AID 2283075). To be noted: primary human keratinocytes with fibroblasts; actives raise or lower the signal. Summed up:
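Skin co-culture (keratinocytes + foreskin fibroblasts), human primary; 24 h post-dose; uPA by ELISA; gain/loss fit vs DMSO baseline.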

Read-out in the next assay: CD40, CD40 (gene 958)
Description: BSK_LPS_CD40: BioMAP Diversity Plus: LPS Assay for CD40 Biomarker Activity (AID 2283076). Conditions: primary human HUVEC with PBMC; actives raise or lower the signal. Summed up:
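Using a multiplexed primary human co-culture (umbilical vein endothelium plus PBMC), CD40 was read by ELISA 24 h after dosing, with cytotoxicity tracked by sulforhodamine B staining of parallel cultures and activity fitted bidirectionally versus DMSO.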

Read-out in assay [13]: E-selectin (Homo sapiens) (UniProt P16581)
Description: BSK_LPS_Eselectin: BioMAP Diversity Plus: LPS Assay for Eselectin Biomarker Activity (AID 2283077). To be noted: primary human HUVEC with PBMC; actives raise or lower the signal. An outline of the steps:
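Dose chemical onto LPS-driven HUVEC/PBMC co-culture; after 24 h, run ELISA for E-selectin; fit up- and down-going responses relative to DMSO control.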

Read-out in assay [14]: Interleukin-8 (IL8), CXCL8 (gene 3576)
Description: BSK_LPS_IL8: BioMAP Diversity Plus: LPS Assay for Interleukin-8 (IL8) Biomarker Activity (AID 2283078). To be noted: primary human HUVEC with PBMC; actives raise or lower the signal. Summed up:
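In this LPS system, chemical-treated human umbilical vein endothelium/PBMC co-cultures were harvested at 24 h for IL-8 ELISA.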

The nature of assay [15]: BSK_LPS_SRB: Viability Assessment in the BioMAP Diversity Plus: LPS Assay (AID 2283079).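 Note: total protein by sulforhodamine B absorbance as a cytotoxicity measure; measured one day after compound addition.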 Conditions: primary human HUVEC with PBMC. An outline of the steps: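 Cytotoxicity endpoint in human endothelial–PBMC co-culture: 24 h exposure, then SRB (0.1%) staining, 560 nm read.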
Read-out in assay [16]: Interleukin-1 alpha (IL1a), IL1A (gene 3552)
Description: BSK_LPS_IL1a: BioMAP Diversity Plus: LPS Assay for Interleukin-1 alpha (IL1a) Biomarker Activity (AID 2283080). To be noted: primary human HUVEC with PBMC; actives raise or lower the signal. An outline of the steps: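 Primary human HUVEC and PBMC co-culture stimulated with LPS is dosed and harvested at 24 h. Both increases and decreases in ELISA-measured IL-1a are scored relative to DMSO.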

Read-out in assay [17]: Monocyte Chemoattractant Protein-1 (MCP1), CCL2 (gene 6347)
In words: BSK_LPS_MCP1: BioMAP Diversity Plus: LPS Assay for Monocyte Chemoattractant Protein-1 (MCP1) Biomarker Activity (AID 2283081). Conditions: primary human HUVEC with PBMC; actives raise or lower the signal. Summed up: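 Values derive from bidirectional fitting against DMSO of ELISA-measured MCP-1 in a human primary endothelial and mononuclear cell co-culture, 24 h after chemical addition under LPS activation.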

Read-out in assay [18]: C-C motif chemokine 2 (Homo sapiens) (UniProt P13500)
Description: BSK_KF3CT_MCP1: BioMAP Diversity Plus: KF3CT Assay for Monocyte Chemoattractant Protein 1 (MCP1/CCL2) Biomarker Activity (AID 2283073). To be noted: primary human keratinocytes with fibroblasts; actives raise or lower the signal. An outline of the steps: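 Biomarker MCP-1 is measured by ELISA in primary human keratinocytes co-cultured with foreskin fibroblasts, 24 h after chemical treatment; DMSO serves as the negative control and activity baseline.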

The nature of assay [19]: BSK_KF3CT_SRB: Viability Assessment in the BioMAP Diversity Plus: KF3CT Assay (AID 2283069).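 Note: read 24 h after compound addition.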 Conditions: primary human keratinocytes with fibroblasts. An outline of the steps: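 SRB read-out at 560 nm (0.1% stain, TCA-fixed cells) gauges overt cytotoxicity in a human skin keratinocyte–fibroblast co-culture 24 h post-dosing. Signal change was fitted bidirectionally relative to DMSO control.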

Activity calls are given as the source filed them. Rule for the calls: active = hit-call score of the fitted dose curve at least 0.9, where 1 is the maximum; inactive = score below 0.9.

Sequence of E-selectin (Homo sapiens) (P16581 whole entry, looked up): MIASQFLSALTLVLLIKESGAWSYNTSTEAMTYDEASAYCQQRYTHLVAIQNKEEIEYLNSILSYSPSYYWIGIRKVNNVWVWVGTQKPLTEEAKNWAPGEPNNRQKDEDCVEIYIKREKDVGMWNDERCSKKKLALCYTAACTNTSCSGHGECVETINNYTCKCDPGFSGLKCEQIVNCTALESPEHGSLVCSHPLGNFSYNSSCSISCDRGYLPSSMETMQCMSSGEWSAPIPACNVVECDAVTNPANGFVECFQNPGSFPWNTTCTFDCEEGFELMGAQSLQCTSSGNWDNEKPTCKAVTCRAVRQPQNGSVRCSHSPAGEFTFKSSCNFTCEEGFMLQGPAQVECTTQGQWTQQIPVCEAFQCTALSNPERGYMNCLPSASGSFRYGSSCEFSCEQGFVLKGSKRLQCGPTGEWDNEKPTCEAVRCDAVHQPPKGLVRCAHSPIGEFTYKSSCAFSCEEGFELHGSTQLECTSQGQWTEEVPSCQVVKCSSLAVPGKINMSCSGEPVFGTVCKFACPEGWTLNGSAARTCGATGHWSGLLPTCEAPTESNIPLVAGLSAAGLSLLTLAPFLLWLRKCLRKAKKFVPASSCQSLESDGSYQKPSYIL

For `NC1CCCCC1`, the result in assay [1], in [2], in assay [3], in assay [4], in assay [5] and in [6] was inactive. Besides, the result in [7], in [8], in assay [9], in [10], in assay [11] and in assay [12] was inactive. Besides, the outcome with CD40, CD40 (gene 958) is “inactive”; in assay [13], “inactive”; in assay [14], “inactive”; in assay [15] it was “inactive”; in assay [16], “inactive”; in assay [17] it was “inactive”.
Consider `Cn1cnc2c1c(=O)[nH]c(=O)n2C`, for which the result in assay [1], in assay [2], in [3], in [4], in [5] and in assay [6] was inactive. The outcome in assay [7], in assay [8], in assay [10], in assay [18], in assay [11] and in [12] was inactive. For the same compound, the outcome with CD40, CD40 (gene 958) was “inactive”; in assay [13] it was “inactive”; in [14], “inactive”; in assay [15] it was “inactive”; in assay [16] it was “inactive”; in assay [17], “inactive”.
Regarding `Cc1cc(SC2=C(O)C[C@@](CCc3ccc(N)cc3)(C(C)C)OC2=O)c(C(C)(C)C)cc1CO`, the outcome in [1], in [2], in [4], in assay [5], in [6] and in [7] was inactive. For the same compound, the result in [19], in assay [8], in assay [9], in assay [10], in assay [18] and in [11] was inactive. The outcome in assay [12] was “inactive”; with CD40, CD40 (gene 958), “inactive”; in assay [13], “inactive”; in assay [14], “inactive”; in [16] it was “inactive”; in assay [17], “inactive”.
Broadly, the AC50 is the concentration giving half of the maximal activity seen. Take `CCc1cc(C2=C(C(=O)O)N(c3ccccc3C(F)(F)F)S(=O)(=O)c3ccccc32)cc2c1OCO2`: the outcome in assay [1], in assay [2], in [4], in assay [5], in assay [6] and in assay [7] was inactive. The outcome in assay [8], in assay [9], in assay [10], in [18], in assay [11] and in assay [12] was inactive. In addition, the outcome with CD40, CD40 (gene 958) is “inactive”; in assay [13] it was “inactive”; in [16] it was “inactive”; in [17], “inactive”. Besides, in assay [3], the AC50 is 19.8 µM (active).
